Reference: PubChem BioAssay (NCATS)
Records with an inconclusive call do not appear. Calls of active or inactive are those of the source. Calls come from the whole dose curve; as a rule, active = well fitted inhibition curve with a large enough effect; inconclusive = small, poorly fitted or top-dose-only effect; inactive = no such curve, though single readings can be large or run the other way.

Target: Cytochrome P450 2D6 (Homo sapiens) (UniProt P10635)
Test: qHTS Assay for Inhibitors and Substrates of Cytochrome P450 2D6 (AID 891); note: nearly all actives have a fitted effect of over 60% in size
In short: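 Human CYP2D6 (5 nM) with 30 uM Luciferin-ME EGE (at Km) in 100 mM KPO4, compound preincubated 10 min, then NADPH regeneration system for 60 min at room temperature. Luciferin read by luminescence; normalized to 1.43 uM quinidine.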
Potency is the fitted concentration of half-maximal effect.

Chain of Cytochrome P450 2D6 (Homo sapiens) (P10635 whole entry, looked up): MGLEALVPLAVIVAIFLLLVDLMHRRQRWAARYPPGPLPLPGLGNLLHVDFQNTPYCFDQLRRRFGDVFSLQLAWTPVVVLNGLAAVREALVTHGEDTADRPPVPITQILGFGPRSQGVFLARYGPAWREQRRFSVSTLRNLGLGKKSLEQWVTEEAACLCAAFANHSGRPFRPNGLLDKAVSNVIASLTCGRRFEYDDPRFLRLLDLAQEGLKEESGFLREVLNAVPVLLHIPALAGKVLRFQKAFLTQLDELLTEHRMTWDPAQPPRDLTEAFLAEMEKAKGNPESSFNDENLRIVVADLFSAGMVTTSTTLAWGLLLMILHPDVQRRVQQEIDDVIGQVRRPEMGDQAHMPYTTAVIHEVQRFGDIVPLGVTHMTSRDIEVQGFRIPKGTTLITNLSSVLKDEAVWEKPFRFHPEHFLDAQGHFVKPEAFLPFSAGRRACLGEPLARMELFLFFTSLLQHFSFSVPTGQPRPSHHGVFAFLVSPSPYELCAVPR

Structure (SMILES) | Potency
COc1ccc2[nH]cc(CCNc3ncnc4ccc(-c5cccnc5)cc34)c2c1 | 7.94 µM (active)
CNc1nc(-c2ccccc2CN(C)C)nc2ccccc12 | 3.98 µM (active)
Cc1ccccc1-c1nccc(NCc2cccs2)n1 | 2.51 µM (active)
CN1CCN(c2ncncc2-c2ccc(C(=O)N(C)C)cc2)CC1 | 0.251 µM (active)
